Assay [1] concerns the target Cellular tumor antigen p53 (Homo sapiens) (UniProt P04637). The experiment in a line: Primary qHTS for small molecule compounds that upregulate eGFP-tagged delta133p53alpha (in N-terminal) cells. (AID 2060322).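 Also: series mostly up to about 56 µM; 0% = DMSO vehicle and 100% = reference activator; nearly all actives have a fitted effect of over 75% in size.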 The conditions noted are these: NCI-H358 eGFP-delta133p53alpha fluorescence, 24 h; activation: hits give high values. An outline of the steps:
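NCI-H358 cells pre-induced 24 h with 10 ng/ml doxycycline to express N-terminal eGFP-delta133p53alpha, then dosed 24 h at 37C without doxycycline; fixed, Hoechst-stained, GFP intensity by laser scanning cytometry, normalized to DMSO (0%) and 57.5 uM 5-azacytidine (100%).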
(In general: qHTS replaces the single test concentration by a dilution series.)

Assay [2] addresses Aldehyde dehydrogenase, mitochondrial (Homo sapiens) (UniProt P05091). The experiment in a line: qHTS for Inhibitors of the Aldehyde Dehydrogenase Family (ALDH2) Primary screen (AID 2061308).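 Also: plate controls were vehicle for no effect and reference inhibitor for full effect; nearly all actives have a fitted effect of over 55% in size.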
Assay [3] in a line: qHTS for Inhibitors of the Aldehyde Dehydrogenase Family (ALDH1A2, ALDH1A3, ALDH2, ALDH3A1) (AID 2061307). Also: nearly all actives have a fitted effect of over 50% in size. As to Potency: test system not described further here; potency is read from the fitted curve at half-maximal effect.
The target of assay [4] is Retinal dehydrogenase 2 (Homo sapiens) (UniProt O94788). The experiment in a line: qHTS for Inhibitors of the Aldehyde Dehydrogenase Family (ALDH1A2) Confirmation screens (AID 2061314). Also: nearly all actives have a fitted effect of over 65% in size. Also: potency is read from the fitted curve at half-maximal effect.
Assay [5] concerns the target Aldehyde dehydrogenase 1A1 (Homo sapiens) (UniProt P00352). The experiment in a line: qHTS for Inhibitors of the Aldehyde Dehydrogenase Family (ALDH1A1) Confirmatory screens (AID 2061316). Also: nearly all actives have a fitted effect of over 65% in size. Also: potency is read from the fitted curve at half-maximal effect.
Assay [6] can be described thus: BET inhibitor-based combinations targeting novel dependencies in MECOM-rearranged (r) AML: OCI-AML3 cell line (AID 2202232).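 Also: series mostly up to about 46 µM; plate controls were DMSO vehicle wells for no effect and wells without cells for full effect; nearly all actives have a fitted effect of over 35% in size.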 The conditions noted are these: Potency: OCI-AML3 viability. An outline of the steps: (§1)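 Here, 11-point titrations of each agent were applied to 500 seeded cells and incubated 48 hr; CellTiter-Glo signal, scaled against DMSO and empty wells, was integrated as AUC, then Z-scored within the individual line.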

Assay [7] in a line: BET inhibitor-based combinations targeting novel dependencies in MECOM-rearranged (r) AML: MV-4-11 cell line (AID 2202233).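 Also: plate controls were DMSO for no effect and blank wells for full effect; nearly all actives have a fitted effect of over 45% in size.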 An outline of the steps: (§2)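 Normalized to DMSO and empty-well controls, the luminescence data from CellTiter-Glo after 48 hr drug exposure were fitted across 11 concentrations. Reported metrics are area under the dose-response curve and its Z-transformed form.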

Assay [8] is described as follows: BET inhibitor-based combinations targeting novel dependencies in MECOM-rearranged (r) AML: HNT-34 cell line (AID 2202234).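 Also: plate controls were vehicle wells for no effect and cell-free wells for full effect; nearly all actives have a fitted effect of over 35% in size.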 A digest of the protocol: as §2
A short description of assay [9]: BET inhibitor-based combinations targeting novel dependencies in MECOM-rearranged (r) AML: UCSD-AML1 cell line (AID 2202235).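 Also: series mostly up to about 46 µM; plate controls were DMSO vehicle wells for no effect and blank wells for full effect; nearly all actives have a fitted effect of over 40% in size.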 An outline of the steps: as §2
Assay [10] is described as follows: BET inhibitor-based combinations targeting novel dependencies in MECOM-rearranged (r) AML: AML-191 cell line (AID 2202236;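 also: plate controls were vehicle wells for no effect and wells without cells for full effect; nearly all actives have a fitted effect of over 35% in size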). A digest of the protocol: as §1
Assay [11] has as its target Retinaldehyde dehydrogenase 3 (Homo sapiens) (UniProt P47895). The experiment in a line: qHTS for Inhibitors of the Aldehyde Dehydrogenase Family (ALDH1A3) Confirmatory screens (AID 2061311). Also: nearly all actives have a fitted effect of over 60% in size. Also: potency is read from the fitted curve at half-maximal effect.
For assay [12] the target is unchanged. The experiment in a line: qHTS for Inhibitors of the Aldehyde Dehydrogenase Family (ALDH1A3) Primary screen (AID 2061315).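 Also: plate controls were DMSO vehicle for no effect and reference inhibitor for full effect.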

Activation and Potency data for nine compounds are collected here from PubChem BioAssay (NCATS).

Inconclusive results are not listed. Unmarked numbers belong to inactive results. Activity calls are given as the source filed them. Calls follow the shape of the dose curve; as a rule, active = well fitted curve in the direction sought with a large enough effect; inconclusive = small, poorly fitted or top-dose-only effect, or another doubt; inactive = no such curve, though single readings can be large; an effect the other way counts as inactive or inconclusive.

Sequence of Cellular tumor antigen p53 (Homo sapiens) (P04637 whole entry, looked up): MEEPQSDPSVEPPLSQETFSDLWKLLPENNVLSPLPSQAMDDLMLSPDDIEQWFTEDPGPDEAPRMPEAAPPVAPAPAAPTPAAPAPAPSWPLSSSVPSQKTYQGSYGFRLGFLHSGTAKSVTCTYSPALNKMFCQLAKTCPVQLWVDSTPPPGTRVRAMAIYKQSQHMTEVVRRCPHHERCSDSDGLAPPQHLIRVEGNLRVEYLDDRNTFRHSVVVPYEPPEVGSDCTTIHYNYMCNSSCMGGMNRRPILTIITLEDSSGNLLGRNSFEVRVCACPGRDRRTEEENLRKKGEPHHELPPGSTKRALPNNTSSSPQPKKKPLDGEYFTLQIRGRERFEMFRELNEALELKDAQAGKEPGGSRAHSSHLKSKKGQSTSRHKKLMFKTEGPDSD

In the case of `CC(=O)c1c(C)cccc1O[C@@H]1O[C@H](CO)[C@@H](O)[C@H](O)[C@H]1O`, the activation in [1] was 13%. Besides, the Potency entry in assay [2] was “inactive”.
In the same order, the values of `CN1CCCC1Cc1c[nH]c2ccc(CCS(=O)(=O)c3ccccc3)cc12` (stereo unspecified) are 24.3% and “inactive”.
Consider `COC(=O)C[C@H]1[C@]2(C)C3=C(C)[C@H](c4ccoc4)C[C@H]3O[C@@H]2[C@H](OC(C)=O)C2[C@](C)(C(=O)OC)C=CC(=O)[C@@]21C` (stereo partly specified), for which the activation in assay [1] was 11.6%. Besides, the Potency entry in assay [2] is “inactive”.
For the compound `O=C(NNc1ccccc1)c1ccncc1`, the activation in assay [1] was -8.33%. Besides, the Potency entry in assay [3], in assay [4], in assay [5], in [6], in assay [7] and in assay [8] was “inactive” each time. The Potency result in assay [9] and in assay [10] was “inactive” throughout.
For the compound `C=C1C(O)CC2C(C(=O)O)=COC(OC3OC(CO)C(O)C(O)C3OC(=O)/C=C\c3ccc(O)cc3)C12` (stereo unspecified), the activation in [1] is -22.9%. Moreover, the Potency entry in assay [2] is “inactive”.
In the same order, the values of `O=C(/C=C/c1ccccc1)O[C@@H]1[C@@H](CO)O[C@@](CO)(O[C@H]2O[C@H](CO)[C@@H](O)[C@H](O)[C@H]2O)[C@H]1O` are -26% and “inactive”.
In the same order, the values of `COc1cc(/C=C/C=O)cc(OC)c1O[C@@H]1O[C@H](CO)[C@@H](O)[C@H](O)[C@H]1O` are -14.3% and “inactive”.
Take `CN(C)c1ccc(NC(=O)NS(=O)(=O)c2ccc(Cl)cc2)cc1`: in [1], the activation was -1.67%. For the same compound, the Potency in assay [3] was 6.34 µM (active); in assay [11], 2.83 µM (active); in [4], 10.1 µM (active); in assay [5] it was 7.98 µM (active).
Take `CC(C)c1ccc2c(c1)CCC1[C@](C)(C(=O)O)CCC[C@]21C` (stereo partly specified): the activation in [1] was 9.82%. Moreover, the Potency result in [3], in assay [11], in [12] and in assay [5] was “inactive” each time.
